The structures appear in SMILES notation. Calls of active or inactive are those of the source.

The nature of test [1]: binders of probe aFSTL3 on microarray, primary screen, stem cell growth factor project, biochemical, small-molecule microarray, fluorescence 635/667 (AID 1064).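 Note: measures binding of the biotinylated anti-FSTL3 antibody to printed compounds.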 The settings on record: higher = more signal.
Test [2] can be described thus: binders from COS7 lysate, DM2A8 probe, primary screen, torsin A project, cell lysate, small-molecule microarray, fluorescence 635/667 (AID 1065). As to conditions: higher = more signal, COS7 lysate expressing mutant human TOR1A.
Test [3] is described as follows: binders of probe aFGF2 on microarray, primary screen, stem cell growth factor project, biochemical, small-molecule microarray, fluorescence 635/667 (AID 1067).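 Note: measures binding of biotinylated aFGF2 protein to printed compounds on slides; z-score merges feature fluorescence and signal-to-noise across triplicate slides.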 The settings on record: higher = more signal.
A short description of test [4]: binders of probe aFGF10 on microarray, primary screen, stem cell growth factor project, biochemical, small-molecule microarray, fluorescence 635/667 (AID 1071).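 Note: score merges 667 nm spot intensity and signal to noise from triplicate slides.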 As to conditions: higher = more signal.
Test [5] addresses Neurogenic locus notch homolog protein 2 (Homo sapiens) (UniProt Q04721). As to the kind of experiment: Notch2 binders on small-molecule microarrays, primary screen, biochemical, small-molecule microarray, 635 nm fluorescence, stem cell growth factors (AID 1073). As to conditions: Notch2 binding, higher = more signal.
Test [6] concerns the target Pro-neuregulin-1, membrane-bound isoform (Homo sapiens) (UniProt Q02297). As to the kind of experiment: NRG1 binders on small-molecule microarrays, primary screen, psychiatric disease protein project, biochemical, small-molecule microarray, fluorescence 635/667 (AID 1075).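 Note: score combines 667 nm spot fluorescence with signal to noise.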 The settings on record: NRG1 binding, 635 nm fluorescence, higher = more signal.
In test [7] the test system is Neuregulin-1 EGF-like domain. As to the kind of experiment: binders of neuregulin-1 EGF-like domain, primary screen, biochemical, small-molecule microarray, 635 nm fluorescence (AID 1081).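 Note: binding of the protein to compounds printed on small-molecule microarray slides.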 The settings on record: small-molecule microarray binding, higher = more signal.
Test [8] in a line: FRG1 promoter luciferase signal modulators, primary screen, FRG1 inhibition for FSHD, cell-based, C2C12 myotubes, firefly/Renilla luciferase, luminescence (AID 1084). The settings on record: higher = more signal, called active from +8 up or from −8 down.
Test [9] is described as follows: binders of probe aFST on microarray, primary screen, stem cell growth factor project, biochemical, small-molecule microarray, fluorescence 635/667 (AID 1086).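 Note: score merges 667 nm fluorescence with signal-to-noise of each printed compound spot.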 The settings on record: higher = more signal.
A short description of test [10]: binders of probe aHhip on microarray, primary screen, stem cell growth factor project, biochemical, small-molecule microarray, fluorescence 635/667 (AID 1087).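 Note: score merges spot fluorescence at 667nm with spot signal to noise ratio.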 As to conditions: higher = more signal.
In test [11] the test system is PRMT1 (protein arginine N-methyltransferase 1). Kind of test: PRMT1 binders on small-molecule microarrays, primary screen, biochemical, small-molecule microarray, 635 nm fluorescence (AID 1088).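 Note: binding of Prmt1 protein to compounds spotted on small-molecule microarray slides.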 As to conditions: small-molecule microarray binding, higher = more signal.
A short description of test [12]: yeast growth modulation, basal conditions, primary screen, YJM789 clinical isolate, OD600, 24 h (AID 1089).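 Note: growth of clinical yeast isolate S. cerevisiae YJM 789 seeded 1000 cells per well; test concentration not given here.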 As to conditions: S. cerevisiae YJM789 growth, higher = more signal, called active from +8 up or from −8 down.
A short description of test [13]: fission yeast growth modulation, primary screen, strain 972, OD600, 24 h, no modulator (AID 1090).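 Note: basal condition with compound alone and no growth modifier present; test concentration not given here.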 The settings on record: S. pombe 972 growth, higher = more signal, called active from +8 up or from −8 down.
Test [14] can be described thus: S. cerevisiae growth modulation with rapamycin, primary screen, strain BY4716, OD600, 96 h (AID 1091). Note: test concentration not given here. As to conditions: higher = more signal, called active from +8 up or from −8 down.
In test [15] the target is Torsin-1A-interacting protein 2 (Homo sapiens) (UniProt Q8NFQ8). As to the kind of experiment: LULL1 binders on small-molecule microarray, primary screen, cell lysate, human LULL1 lysate, 635/667 nm fluorescence (AID 1092).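 Note: probe is lysate of COS7 cells overexpressing human LULL1; score merges per-feature 667 nm fluorescence with signal-to-noise.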 As to conditions: hLULL1 lysate binding, 635 nm fluorescence, higher = more signal.
Test [16] is described as follows: E. coli growth modulation, two-sided OD650, primary screen, E. coli filamentation project, strain DRC41, 24 h (AID 1093).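 Note: MC1000 strain lacking acrAB efflux and sulA so SOS filamentation is blocked; test concentration not given here.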 The settings on record: OD650, 24 h, higher = more signal, called active from +8 up or from −8 down.
A short description of test [17]: small-molecule microarray binders of probe aLefty2, primary screen, biochemical, biotinylated probe, 635/667 nm fluorescence (AID 1094).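 Note: score merges spot fluorescence near 667 nm with spot signal-to-noise ratio.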 As to conditions: higher = more signal.
The test system of test [18] is Noggin (protein binding on small-molecule microarray). As to the kind of experiment: Noggin binders on small-molecule microarray, primary screen, biochemical, 635/667 nm fluorescence (AID 1095).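 Note: score merges 667 nm feature fluorescence with signal to noise over triplicate slides.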 The settings on record: 635 nm fluorescence, higher = more signal.
Test [19] has as its target Neurogenic locus notch homolog protein 3 (Homo sapiens) (UniProt Q9UM47). Kind of test: NOTCH3 binders on small-molecule microarray, primary screen, biochemical, 635/667 nm fluorescence (AID 1096). As to conditions: NOTCH3 binding, 635 nm fluorescence, higher = more signal.
Test [20] is described as follows: small-molecule microarray binders of probe aEGFR, primary screen, biochemical, biotinylated probe, 635/667 nm fluorescence (AID 1097).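 Note: probe is a biotinylated anti-EGFR antibody binding compounds printed on slides; score combines fluorescence near 667 nm and signal to noise of each spot.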 The settings on record: higher = more signal.

Chain of Pro-neuregulin-1, membrane-bound isoform (Homo sapiens) (Q02297 whole entry, looked up, the tested form may be a part, canonical isoform): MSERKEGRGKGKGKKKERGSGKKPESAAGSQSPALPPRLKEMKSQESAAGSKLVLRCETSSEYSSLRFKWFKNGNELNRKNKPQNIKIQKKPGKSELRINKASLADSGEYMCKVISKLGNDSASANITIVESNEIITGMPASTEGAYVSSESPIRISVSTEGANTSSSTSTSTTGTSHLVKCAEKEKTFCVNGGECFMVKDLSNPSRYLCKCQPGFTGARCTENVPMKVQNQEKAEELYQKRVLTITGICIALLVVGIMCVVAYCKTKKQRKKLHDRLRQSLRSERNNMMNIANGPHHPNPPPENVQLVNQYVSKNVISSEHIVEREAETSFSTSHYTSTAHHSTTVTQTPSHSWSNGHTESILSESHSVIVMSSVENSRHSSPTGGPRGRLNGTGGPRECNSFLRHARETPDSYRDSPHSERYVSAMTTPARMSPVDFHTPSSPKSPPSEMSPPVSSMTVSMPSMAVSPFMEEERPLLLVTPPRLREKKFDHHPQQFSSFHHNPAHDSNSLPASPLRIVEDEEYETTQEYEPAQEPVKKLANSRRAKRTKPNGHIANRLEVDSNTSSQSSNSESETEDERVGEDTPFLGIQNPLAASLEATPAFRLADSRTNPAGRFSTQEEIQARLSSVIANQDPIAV
Chain of Torsin-1A-interacting protein 2 (Homo sapiens) (Q8NFQ8 whole entry, looked up): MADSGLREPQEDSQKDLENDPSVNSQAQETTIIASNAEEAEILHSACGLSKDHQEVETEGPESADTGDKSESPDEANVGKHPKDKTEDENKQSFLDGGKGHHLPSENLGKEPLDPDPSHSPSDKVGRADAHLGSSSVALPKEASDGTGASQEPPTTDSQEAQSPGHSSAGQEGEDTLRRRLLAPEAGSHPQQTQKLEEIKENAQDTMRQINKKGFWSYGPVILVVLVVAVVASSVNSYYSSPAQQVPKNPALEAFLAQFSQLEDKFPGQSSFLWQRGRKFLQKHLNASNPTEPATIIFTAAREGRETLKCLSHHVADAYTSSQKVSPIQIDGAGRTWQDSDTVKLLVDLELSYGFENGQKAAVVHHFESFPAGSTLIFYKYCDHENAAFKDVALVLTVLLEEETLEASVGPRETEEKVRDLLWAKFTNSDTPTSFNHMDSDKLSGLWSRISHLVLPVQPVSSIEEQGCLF
Chain of Neurogenic locus notch homolog protein 3 (Homo sapiens) (Q9UM47 whole entry, looked up): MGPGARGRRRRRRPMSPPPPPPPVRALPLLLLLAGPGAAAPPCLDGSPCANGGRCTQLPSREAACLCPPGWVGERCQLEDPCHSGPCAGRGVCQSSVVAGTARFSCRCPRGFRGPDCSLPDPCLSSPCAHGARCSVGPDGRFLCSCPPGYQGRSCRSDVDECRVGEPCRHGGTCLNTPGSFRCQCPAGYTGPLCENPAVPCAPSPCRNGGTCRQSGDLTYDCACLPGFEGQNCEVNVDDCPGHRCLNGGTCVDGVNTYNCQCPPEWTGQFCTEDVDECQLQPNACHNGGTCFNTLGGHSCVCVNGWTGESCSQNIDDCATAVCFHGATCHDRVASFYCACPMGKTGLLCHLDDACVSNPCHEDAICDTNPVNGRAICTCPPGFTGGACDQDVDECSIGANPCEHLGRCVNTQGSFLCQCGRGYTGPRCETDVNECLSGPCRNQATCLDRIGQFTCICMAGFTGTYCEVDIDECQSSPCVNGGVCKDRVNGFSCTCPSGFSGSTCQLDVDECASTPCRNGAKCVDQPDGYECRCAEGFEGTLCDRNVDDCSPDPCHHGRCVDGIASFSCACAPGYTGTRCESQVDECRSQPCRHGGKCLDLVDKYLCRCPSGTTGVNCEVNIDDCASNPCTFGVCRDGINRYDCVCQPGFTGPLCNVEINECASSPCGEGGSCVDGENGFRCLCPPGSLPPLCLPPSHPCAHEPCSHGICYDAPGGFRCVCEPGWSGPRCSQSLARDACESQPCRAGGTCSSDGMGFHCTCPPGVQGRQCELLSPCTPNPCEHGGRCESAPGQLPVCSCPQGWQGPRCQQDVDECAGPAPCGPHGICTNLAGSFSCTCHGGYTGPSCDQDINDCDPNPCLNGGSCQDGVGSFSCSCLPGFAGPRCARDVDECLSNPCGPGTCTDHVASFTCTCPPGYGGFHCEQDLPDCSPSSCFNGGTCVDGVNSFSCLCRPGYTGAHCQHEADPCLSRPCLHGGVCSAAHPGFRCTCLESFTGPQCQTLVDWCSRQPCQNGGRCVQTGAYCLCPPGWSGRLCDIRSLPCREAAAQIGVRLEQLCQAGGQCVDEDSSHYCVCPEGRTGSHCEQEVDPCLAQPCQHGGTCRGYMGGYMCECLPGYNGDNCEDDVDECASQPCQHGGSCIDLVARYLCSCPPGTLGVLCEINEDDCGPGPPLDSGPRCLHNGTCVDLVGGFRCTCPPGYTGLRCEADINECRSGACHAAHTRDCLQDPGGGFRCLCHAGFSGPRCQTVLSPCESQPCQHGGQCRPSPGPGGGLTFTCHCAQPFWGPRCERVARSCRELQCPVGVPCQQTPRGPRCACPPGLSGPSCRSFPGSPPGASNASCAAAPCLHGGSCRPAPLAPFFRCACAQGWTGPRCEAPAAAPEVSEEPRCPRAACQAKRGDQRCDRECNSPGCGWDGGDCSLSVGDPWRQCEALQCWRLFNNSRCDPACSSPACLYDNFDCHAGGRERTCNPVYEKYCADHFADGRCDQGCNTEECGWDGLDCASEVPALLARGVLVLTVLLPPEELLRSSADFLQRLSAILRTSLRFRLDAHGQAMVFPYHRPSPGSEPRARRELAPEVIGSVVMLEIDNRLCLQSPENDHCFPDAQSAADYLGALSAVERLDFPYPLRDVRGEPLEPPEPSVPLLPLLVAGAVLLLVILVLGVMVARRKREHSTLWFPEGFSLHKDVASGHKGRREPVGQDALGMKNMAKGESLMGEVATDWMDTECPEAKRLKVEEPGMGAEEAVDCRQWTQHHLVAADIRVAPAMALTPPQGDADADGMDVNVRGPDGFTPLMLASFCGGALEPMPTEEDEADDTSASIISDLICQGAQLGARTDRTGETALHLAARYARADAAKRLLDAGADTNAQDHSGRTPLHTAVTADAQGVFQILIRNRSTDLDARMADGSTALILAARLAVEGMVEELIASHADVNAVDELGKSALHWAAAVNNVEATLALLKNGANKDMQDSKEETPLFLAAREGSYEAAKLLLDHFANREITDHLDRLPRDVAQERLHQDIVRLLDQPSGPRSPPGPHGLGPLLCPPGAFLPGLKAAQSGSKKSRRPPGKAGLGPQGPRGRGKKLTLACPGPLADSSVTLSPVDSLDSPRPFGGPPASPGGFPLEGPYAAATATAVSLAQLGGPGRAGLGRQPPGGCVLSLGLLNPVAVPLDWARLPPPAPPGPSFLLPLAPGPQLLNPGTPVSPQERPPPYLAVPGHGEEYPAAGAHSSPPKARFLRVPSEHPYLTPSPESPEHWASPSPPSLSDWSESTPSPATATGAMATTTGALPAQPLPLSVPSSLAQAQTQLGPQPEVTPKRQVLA

For the compound `CN(C)CCCCNC(=O)[C@H]1C[C@H]2C(=O)NCC(=O)N2[C@H]1c1ccc(O)cc1`, the composite z-score in test [1] was -0.772; in [2] it was -1.42; in [3] it was -0.273; in test [4] it was -0.814; in [5], -0.929; in [6] it was 0.68. In addition, the composite z-score in [7] is 1.07; in test [9], 0.0525; in test [10], -0.407; in test [11] it was 0.784; in test [15], 1.21; in [17] it was -0.189. Further, the values for the composite z-score in test [18], in test [19] and in [20] were 0.15, 0.408 and -0.139, respectively. Besides, the z-score in test [8] was 5.11 (inactive); in test [12], 0.873 (inactive); in test [13], 0.981 (inactive); in test [14] it was 0.144 (inactive); in test [16], 0.187 (inactive).
On to `CC1CC/C=C\[C@H]2OC34C=CCN(c5ccc6ccccc6c5)C(=O)[C@H]3N(C(C)CO)C(=O)[C@@H]4C2C(=O)O1` (stereo not given in full), for which the composite z-score is 0.018 in test [1]; -1.51 in test [2]; -0.178 in [3]; -0.489 in test [4]; -0.858 in [5]; -0.318 in test [6]. The composite z-score in test [7] was -0.0133; in test [9], -0.187; in test [10], -0.0994; in test [11], 0.541; in [15], -0.172; in test [17], -0.244. Besides, the values for the composite z-score in test [18], in [19] and in test [20] were -1.1, -0.0196 and -0.252, respectively. The z-score is 1.14 (inactive) in test [8]; 0.612 (inactive) in test [12]; -0.197 (inactive) in test [13]; 0.407 (inactive) in test [14]; -0.312 (inactive) in test [16].
Regarding `Cc1ccc(S[C@]2(C(=O)NCC(F)(F)F)CC(=O)N(Cc3ccccc3C(F)(F)F)[C@@H]2c2ccc(CO)cc2)cc1`, the composite z-score in [1] was 0.953; in test [2], -0.0728; in [3], -0.1; in test [4], -0.0379; in test [5] it was -1.14; in test [6] it was -0.401. Further, the composite z-score in [7] is 0.573; in test [9] it was -0.606; in test [10], -0.191; in [11], 0.895; in [15], 1.67; in [17], 0.145. Further, the composite z-score was -0.872 in [18], -0.462 in [19] and -0.0416 in [20]. For the same compound, the z-score in test [8] was -1.82 (inactive); in [12], -0.837 (inactive); in test [13] it was 0.0848 (inactive); in [14] it was -0.203 (inactive); in test [16] it was -0.254 (inactive).
As for `CCCN1C(=O)[C@]2(CCC(=O)OC(C)(C)C)N=C(c3ccc(OCCCO)cc3)O[C@@H]2c2ccccc21`, the composite z-score in test [1] was 0.678; in test [2], 1.24; in test [3], -0.0136; in test [4], 0.152; in test [5], 0.399; in [6], 0.421. For the same compound, the composite z-score is 1.07 in test [7]; 0.0678 in test [9]; -0.0645 in [10]; 1.52 in test [11]; 1.62 in test [15]; 0.151 in [17]. In addition, the values for the composite z-score in test [18], in test [19] and in test [20] were 1.37, 0.571 and -0.134, respectively. In addition, the z-score is 0.177 (inactive) in test [8]; -1.93 (inactive) in test [12]; -0.474 (inactive) in test [13]; 1.5 (inactive) in test [14]; 0.916 (inactive) in test [16].
As for `NC(=O)N1C(=O)C2C(C1=O)C1C=C(CCCO)C2C(C2CC2)N1Cc1sc2ccccc2c1Cl` (stereo not given), the composite z-score is -0.4 in test [1]; 1.09 in [2]; 0.0397 in test [3]; 1.27 in test [4]; 0.481 in test [5]; 1.45 in [6]. In addition, the composite z-score is 1.21 in test [7]; 0.115 in test [9]; -0.134 in test [10]; 1.56 in test [11]; 2.14 in test [15]; 0.0819 in [17]. Besides, the composite z-score in [18] is 0.355; in [19], 1.13; in test [20], -0.0697. Also, the z-score is 0.906 (inactive) in [8]; -0.425 (inactive) in test [12]; -2.48 (inactive) in [13]; -1.63 (inactive) in [14]; 0.792 (inactive) in test [16].

Values taken from PubChem BioAssay.
